# About 430 (29%) of roughly 1,500 compounds were called active. How the calls were made is not given here. The list is a sample of the results. Results with a measured potency or affinity are listed apart.
# Assay: glucose-independent GLuc insulin release activation – cell-based, INS-1E, Gaussia luciferase, luminescence, cherry-pick, counter-screen for glucose-dependent insulin secretion activators, dose response (AID 977606)
# Conditions: INS-1E Gaussia luciferase insulin secretion, no glucose, 100% = twice neutral-control luminescence; series mostly up to 35 µM
row,SMILES,outcome
1,O=C(Nc1ccc(S(=O)(=O)N2CCOCC2)cc1)c1ccc(=O)[nH]c1,inactive
2,O=C(NCc1ccc(Cl)cc1)c1cc(=O)[nH]c2ccc(S(=O)(=O)N3CCOCC3)cc12,inactive
3,COc1ccc2[nH]c3c(NCCCN4CCCC4=O)ncnc3c2c1,inactive
4,O=c1c(Cc2ccc(Cl)cc2Cl)c(O)ccn1CC(F)(F)F,inactive
5,CCNc1nc(NCC)nc(Nn2cnnc2)n1,inactive
6,CS(=O)(=O)N1CCCCC1c1cc(C(=O)Nc2cccc3c2CCCC3)no1 (centres undefined),inactive
7,CCOC(=O)c1nc(SC)n(C)c1C(=O)OCC,inactive
8,COc1ccc2c(c1)C(C)(Cc1ccc(C(=O)c3ccccc3)cc1)C(=O)N2 (centres undefined),inactive
9,O=C(O)c1ccc(/C=N/n2c(C3CCCCC3)n[nH]c2=S)cc1,inactive
10,Cc1ccc(/C=N/n2c(-c3cccnc3)n[nH]c2=S)s1,inactive
11,C[C@H]1[C@@H](c2ccccc2)Oc2c(Cl)cccc2S(=O)(=O)N1C,inactive
12,O=C(COc1ccccc1)N(Cc1cccc(F)c1)C1CCS(=O)(=O)C1 (centres undefined),inactive
13,Cc1cccc(NCc2ccccc2)c1,inactive
14,Cc1ccc(NCc2cccc(B(O)O)c2)cc1,inactive
15,Cc1cc(C)cc(Cn2c3ccc(NC(=S)NCc4ccccc4F)cc3c(=O)n2C)c1,inactive
16,CC(=O)NC1C(=O)N(CCN2CCOCC2)c2ccc(Br)cc21 (centres undefined),inactive
17,O=C(c1ccc2c(c1)OCO2)N1CCc2ccccc2C1,inactive
18,CC(C)Oc1ccc(C(=O)CCN2CCOCC2)cc1,inactive
19,O=C(CCN1CCOCC1)c1ccc(N2CCCCC2)cc1,inactive
20,CCCn1c2ccccc2c2cn[nH]c(=O)c21,inactive
21,CC1CCC(NCCNC(=O)c2ccco2)CC1 (centres undefined),inactive
22,Cc1ccc(S(=O)(=O)Nc2nc(C)cc(NN)n2)cc1,inactive
23,FC(F)(F)c1cc(-c2ccccc2)nc(-n2cc(Cl)cn2)n1,inactive

row,SMILES,outcome
1,Cn1c(=O)c2[nH]c(SCc3ccccn3)nc2n(C)c1=S,inactive
2,O=C(NCCN1CCN(C(=O)c2ccccc2Cl)CC1)C(=O)NCc1ccccc1,inactive
3,CC(=O)Nc1nc(NCc2ccccc2Cl)n(-c2ccccc2)n1,inactive
4,CC(C)Nc1nc(Nc2ccc(C(N)=O)cc2)c2sccc2n1,inactive
5,CCSc1nnc2ccc(-c3cccs3)nn12,inactive
6,O=C(CCS(=O)(=O)c1ccc(Cl)cc1)Nc1ccc(N2CCOCC2)cc1,inactive
7,COc1ccc(/C=C/c2nc(C#N)c(NCCN(C)C)o2)cc1OC,inactive
8,CCOC(=O)C1(C)CCCCN1C(=O)c1cccc(Cl)c1 (centres undefined),inactive
9,CCCCNC(=O)C1(C)CCN1C(=O)c1cc2ccccc2s1 (centres undefined),inactive
10,CCc1nc(N)nc2c1C(=O)CC(C)(C)C2,inactive
11,CNc1ccc(-c2ccccc2OC)cn1,inactive
12,COc1ccc(CCN2C(=O)CC(Cc3ccccc3)C2=O)cc1OC (centres undefined),inactive
13,CCOC(=O)c1c(S(=O)(=O)NCCc2ccc(OC)c(OC)c2)c(C)n(C)c1C,inactive
14,COc1ccc(-c2nc3cccc(C)n3c2NCc2ccco2)cc1OC,inactive
15,COc1ccc(CCNC(=O)CCn2c(=O)c3ccccc3n(CC(=O)NCC3CCCO3)c2=O)cc1OC (centres undefined),inactive
16,COc1ccc(-c2noc(CCC(=O)Nc3cccnc3)n2)cc1OC,inactive
17,Cc1cc(NS(=O)(=O)c2ccc(NC(=O)C(C)Oc3ccccc3Cl)cc2)no1 (centres undefined),inactive
18,CC1(C)CC(=O)C(C=NC2CC(C)(C)NC(C)(C)C2)=C(O)C1,inactive
19,COCCNc1nc(NC(C)C)nc2ccsc12,inactive
20,CCn1nnnc1NCc1ccc(OCc2c(F)cccc2Cl)c(OC)c1,inactive
21,COCCN1Cc2cccc(C(=O)NCc3ccccc3OC)c2C1=O,inactive
22,COc1cc2ccc(C(C)=O)cc2cc1OC,inactive
23,COc1ccc2ccc(=O)oc2c1CC=C(C)C,inactive

row,SMILES,outcome
1,Cc1ccc(NC(=O)CN(C(=O)N2CCN(C)CC2)S(=O)(=O)c2ccc(C)cc2)cc1,inactive
2,FC(F)(F)c1cc(CCN2CCNC[C@@H]2Cc2ccccc2)cc(C(F)(F)F)c1,inactive
3,NC(=O)C1CCN(C(=O)CCNS(=O)(=O)c2ccccc2F)CC1,inactive
4,COc1ccccc1C(OC(=O)c1cccs1)C(=O)NCC1CCCO1 (centres undefined),inactive
5,CC(=O)Nc1cccc(-n2c(=O)n(Cc3ccccc3)c(=O)c3[nH]cnc32)c1,inactive
6,O=C(c1cccs1)N(Cc1cccc(F)c1)C1CCS(=O)(=O)C1 (centres undefined),inactive
7,C/C(=N/Oc1nc(C)cc(C)n1)c1ccc(F)cc1,inactive
8,C=CCn1c(O)c(N=NC(=O)CNC(=O)c2ccco2)c2ccccc21,inactive
9,CC(C)COC(=O)N1C[C@H](O)C[C@H]1C(=O)Nc1ccc(Cl)cc1,inactive
10,COc1ccc(CNC(=O)c2cnn3c(C(F)F)cc(C)nc23)cc1,inactive
11,Cn1cc(C(=O)NCC(=O)Nc2ccccc2Br)cn1,inactive
12,COc1ccccc1-c1cnc2c(Nc3cccc(OC(F)(F)C(F)F)c3)nccn12,inactive
13,O=C1CC(NS(=O)(=O)c2cccs2)CN1c1cccc(F)c1 (centres undefined),inactive
14,CC1(C)Cc2c(cnn2-c2ccccc2)C(NC(=O)CCN2CCCC2=O)C1 (centres undefined),inactive
15,COc1ccc(C2CC(c3ccc(OC)c(OC)c3)=NN2C(=O)c2ccccc2)cc1 (centres undefined),inactive
16,COc1ccc(-c2cc(C(F)(F)F)n3nc(C(=O)O)cc3n2)cc1OC,inactive
17,Cc1ccccc1Cc1c(C)nc2c(C(=O)NCc3ccco3)cnn2c1C,inactive
18,Cn1nnnc1Sc1ncnc2scc(-c3ccc(F)cc3)c12,inactive
19,CCOc1nc(CC(C)C)c2c(c1C#N)CC(C)(C)OC2,inactive
20,CCOc1nc(Nc2ccccc2F)nc(OCC)n1,inactive
21,CCOc1ncccc1C(=O)Nc1ccccc1F,inactive
22,CC(=O)c1cccc(NC(=O)CCC(=O)Oc2ccc(C)cc2)c1,inactive
23,Cc1cccc(C(=O)NC(=S)NNC(=O)COc2c(C)cccc2C)c1,inactive

row,SMILES,outcome
1,COc1ccc(C(=O)Nc2ccccc2C(=O)Nc2ccncc2)cc1,inactive
2,COc1ccc(NC(=O)C2(c3ccc(NC(=O)c4ccc(OC)cc4)cc3)CCCC2)cc1,inactive
3,CCOc1ncccc1C(=O)Nc1cccc(S(=O)(=O)NC2=NCCC2)c1,inactive
4,CCCCn1c(N2CCCC2)nc2c1c(=O)[nH]c(=O)n2C,inactive
5,C/C(Cl)=C\Cn1c(N2CCCC2)nc2c1c(=O)[nH]c(=O)n2C,inactive
6,COc1cc2c(cc1OC)-c1cc(N3CCc4ccccc43)nc(=O)n1CC2,inactive
7,Cc1nc2c(c(N3CCOCC3)n1)OCC(=O)N2,inactive
8,COc1ccc(OCCCCN(C)Cc2ccccc2)cc1,inactive
9,CCC(C)c1ccccc1OCCn1ccnc1 (centres undefined),inactive
10,CC1(C(=O)N2CCCCC2)CCN1C(=O)C1(c2ccccc2)CC1 (centres undefined),inactive
11,Cc1noc(C)c1S(=O)(=O)NC(=O)C1(C)CCN1C(=O)C1(c2ccc(Cl)cc2)CCC1 (centres undefined),inactive
12,CC1(C(=O)NS(=O)(=O)c2ccc(Cl)s2)CCN1C(=O)C1(c2ccc(Cl)cc2)CCC1 (centres undefined),inactive
13,CC1(C(=O)NS(=O)(=O)c2ccc(C#N)cc2)CCN1C(=O)C1(c2ccccc2)CCCC1 (centres undefined),inactive
14,COC(=O)COc1ccc(C)cc1-n1nc2ccccc2n1,inactive
15,O=c1[nH]c(CN2CCN(c3ccc(O)cc3)CC2)nc2scc(-c3ccc(Cl)cc3)c12,inactive
16,O=C(NCc1ccccc1)c1cccnc1Sc1ccccc1,inactive
17,CCC(O)c1nc2ccccc2n1CCc1ccccc1 (centres undefined),inactive
18,CC1(C)Cc2c(c(-c3ccco3)nc3n[nH]c(N)c23)CO1,inactive
19,COc1ccc(CCNC(=O)CN2c3cccc4cccc(c34)S2(=O)=O)cc1OC,inactive
20,Fc1cccc(-c2nnn3c2nc(Cl)c2ccccc23)c1,inactive
21,CC(=O)c1c(C)oc2ccc(NS(=O)(=O)c3ccc(F)cc3C)cc12,inactive
22,CCOC(=O)Cc1nn(Cc2ccccc2)c(=O)c2ccccc12,inactive
23,O=S(=O)(Nc1ccc(-c2ccc3nncn3n2)cc1)c1ccccc1Cl,inactive

row,SMILES,outcome
1,Cc1nc(N)c(C#N)c(-c2cccnc2)c1C,inactive
2,N#Cc1c(-c2ccncc2)cc(-c2ccc(F)cc2)nc1N,inactive
3,COc1ccc(Cn2c(=O)c3[nH]cnc3n(-c3ccccc3C)c2=O)cc1,inactive
4,CC(=O)c1ccc2c(c1)N(Cc1ccccc1)C(=O)C(C)S2 (centres undefined),inactive
5,Cc1ccc(OCC(=O)NNC(=O)CCC(=O)Nc2ccc(C)cc2C)cc1,inactive
6,Cc1ccccc1NC(=O)c1ccc(OCc2c(C)noc2C)cc1,inactive
7,COc1ccc(CO/N=C/c2c(C)[nH]c(=O)[nH]c2=O)cc1,inactive
8,CCc1nc2c(nnn2Cc2ccc(F)cc2)c(=O)[nH]1,inactive
9,S=c1[nH]nc(-c2ccccc2)n1/N=C/c1c[nH]c2ccccc12,inactive
10,Cc1ccccc1-c1n[nH]c(=S)n1/N=C/c1c(C)nn(-c2ccccc2)c1C,inactive
11,CCOC(=O)c1oc2cc(O)cc(C)c2c1C,inactive
12,C=CCNc1sc(C(=O)C2CC2)c(N)c1C#N,inactive
13,Cc1cccc(N2CCN(C(=O)c3cccn4c(=O)c5c(C)c(C)sc5nc34)CC2)c1C,inactive
14,Cc1ccc(F)cc1NC(=O)c1sc2ncn(CC(=O)N3CCN(c4ccccn4)CC3)c(=O)c2c1C,inactive
15,COc1ccc(/C=N/Nc2ncnc3c2[nH]c2ccccc23)c(OC)c1OC,inactive
16,O=C(CCc1ccccc1)NNC(=O)COc1ccccc1Cl,inactive
17,Cn1c(N)c(C(c2ccccc2)c2c(N)n(C)c(=O)n(C)c2=O)c(=O)n(C)c1=O,inactive
18,O=c1cc(Cl)[nH]c(=O)n1Cc1ccccc1,inactive
19,O=c1cc(-c2ccncc2)oc2c1ccc1ccccc12,inactive
20,CC(C)Cn1c(Cc2ccccc2)n[nH]c1=S,inactive
21,COc1ccc(S(=O)(=O)N(C)CC(=O)Nc2ccc3c(c2)OCCO3)cc1OC,inactive
22,O=C(O)Cc1ccc(NS(=O)(=O)c2ccc3c(c2)OCCO3)cc1,inactive

# — PubChem BioAssay AID977606 (Broad Institute, 2014)
